UHRF1 MBD2 ctr – human UHRF1 methylated DNA binding inhibitors | Q96T88 | UHRF1 binding to methylated oligo, TR-FRET | inhibition, % at 4.4 µM | hit rate 0.75% among 370,000 | AID 687016; in the data active means inhibition above about 21%;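 further: UHRF1 SRA domain binding a hemimethylated CpG hairpin DNA probe; 0% = median of test compound wells and 100% = reference inhibitor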
PRMT1 FP inh – PRMT1 (human) inhibition, primary screen. hit rate 1.3% among 370,000. inhibition, % at 2.79 µM. Q99873. recombinant PRMT1, activity-based probe fluorescence polarization;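 active means inhibition above about 21% made by adding two undisclosed values, limit read from the data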
LEDGF integ inh – blocks HIV-1 LEDGF/p75-dependent DNA integration; TR-FRET IN-LEDGF/p75 DNA integration, Eu/Cy5; inhibition, % at 3.7 µM; hit rate 0.64% among 370,000; AID 743269;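 active means inhibition above the screen-wide mean plus 3 SD, cut at about 13% in these data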;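 further: signal is the Cy5 over europium emission ratio at 671 and 618 nm; 0% = plate median of compound wells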
rCAG RNA binder – r(CAG) repeat RNA binding; AID 651821; hit rate 1.3% among 370,000; inhibition, % at 3 µM; TO-PRO-1 dye displacement fluorescence;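 active means inhibition above the plate cutoff, the mean of all test compounds on that plate plus 3 SD, cut at about 35% in these data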;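 further: 0% = DMSO alone and 100% = 100 µM mitoxantrone as full dye displacement; higher means more dye released from RNA so lower well fluorescence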
MBD2 DNA inh – inhibitors of human MBD2 binding to methylated oligonucleotide | hit rate 0.31% among 370,000 | AID 686964 | TR-FRET | Q9UBB5 | inhibition, % at 4.4 µM; in the data active means inhibition above about 13%
ABHD5-PLIN5 inh – blocks binding of human ABHD5 to perilipin-5 | Q00G26+Q8WTS1 | Split G. princeps luciferase complementation, luminescence, 4 h | inhibition, % at 4 µM | hit rate 0.78% among 360,000;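 active means inhibition above the mean inhibition across every tested compound plus 3 SD, cut at about 22% in these data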;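 further: 0% = DMSO only wells and the 100% control is not disclosed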
ABHD5-PLIN5 conf – ABHD5-PLIN5 interaction inhibition, confirmed | shares compounds with ABHD5-PLIN5 inh | biochemical ABHD5-PLIN5 interaction, luminescence | inhibition, % at 4 µM | hit rate 67% among 2,200; in the data active means inhibition above about 23%;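 further: 0% = DMSO vehicle wells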
HNF4 counter – HNF4 split-luciferase signal hit, counter-screen. shares compounds with ABHD5-PLIN5 inh. HNF4 dimerization, luminescence, biochemical. inhibition, % at 4 µM. hit rate 77% among 2,200. AID 651674;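 active means mean inhibition across replicate wells exceeding the computed hit threshold, cut at about 13% in these data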;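 further: light from luciferase halves that rejoin when HNF4 fusion proteins dimerize; 0% = DMSO only wells and the 100% control is not given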
Target sequence (P41235 whole entry, looked up, the tested form may be a part): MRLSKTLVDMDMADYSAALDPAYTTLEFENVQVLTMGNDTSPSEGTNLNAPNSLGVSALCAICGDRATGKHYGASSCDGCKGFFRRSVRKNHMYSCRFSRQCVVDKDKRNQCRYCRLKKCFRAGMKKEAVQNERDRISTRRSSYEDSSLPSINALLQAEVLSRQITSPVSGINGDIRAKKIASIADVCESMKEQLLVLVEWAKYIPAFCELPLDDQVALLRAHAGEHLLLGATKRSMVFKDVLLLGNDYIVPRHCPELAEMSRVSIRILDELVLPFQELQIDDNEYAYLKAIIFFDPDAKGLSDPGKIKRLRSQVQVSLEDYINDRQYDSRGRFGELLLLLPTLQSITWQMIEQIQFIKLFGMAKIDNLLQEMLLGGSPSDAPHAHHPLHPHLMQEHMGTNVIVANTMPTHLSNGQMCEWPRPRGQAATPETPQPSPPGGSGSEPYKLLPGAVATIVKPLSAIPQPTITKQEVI
The depositor's hits bear a star; x = not tested or not shown. Hits are enriched below; roughly 4.1% of the tested compounds scored in any of these assays.

SMILES | UHRF1 MBD2 ctr | PRMT1 FP inh | LEDGF integ inh | rCAG RNA binder | MBD2 DNA inh | ABHD5-PLIN5 inh | ABHD5-PLIN5 conf | HNF4 counter
COc1cc(/C=C/c2[nH]c(=O)[nH]c(=O)c2[N+](=O)[O-])cc([N+](=O)[O-])c1O | -4.7 | -0.5 | 2.2 | 2.5 | -19.2 | 33.2* | 43.9* | 32.7*
Cn1c(-c2ccccc2)c(C(=O)CCl)c2ccccc21 | -0.3 | 2.2 | -0.6 | -0.3 | 4.1 | 23.7* | 37.1* | 21.7*
CC(NCc1ccco1)C(=O)N1CCOCC1 (configuration not stated) | -3.3 | 1.5 | 1.6 | 4.4 | 4.2 | x | x | x
CCN1CCN(Cc2c(O)ccc3c2O/C(=C\C=C\c2ccccc2)C3=O)CC1 | -22.3 | 22.5* | -3.1 | -8.2 | -12.4 | 34.0* | 23.5* | 19.4*
Cc1ccc(-c2nc3c(c(=O)c4ccccc4n3C)c(=O)n2Cc2ccco2)cc1 | -6.4 | 22.5* | 4.3 | 11.6 | 0.9 | 37.2* | 18.8 | 13.4*
COCc1cc(CNC(=O)C2CCC(=O)N(Cc3ccccc3OC)C2)[nH]n1 (configuration not stated) | 0.9 | -2.6 | -3.6 | -0.3 | -4.3 | 24.4* | -0.9 | -1.9
CCN(CC)CC(=O)Nc1cccc2c1C(=O)c1ccccc1C2=O | -6.6 | -0.5 | -2.4 | 9.8 | 1.9 | 1.6 | x | x
O=C(/C=C\c1ccccc1OC(=O)c1ccccc1F)c1cc2ccccc2o1 | 6.0 | 0.7 | -4.8 | 6.4 | 0.8 | 69.9* | 100.3* | 97.6*
COc1ccc(S[C@]2(C(=O)N3CCCC3)CC(=O)N(S(=O)(=O)c3ccc(F)cc3)[C@@H]2c2ccc(OC)cc2)cc1 | -1.2 | 20.3 | -0.7 | 10.7 | 3.9 | x | x | x
Cc1cc(=O)oc2c(C(=O)/C=C\c3cccs3)c(O)ccc12 | -5.2 | 1.7 | -0.7 | 6.4 | -4.2 | 39.1* | 39.1* | 45.4*
CCOC(=O)C1=C(C)N=c2s/c(=C3\C(=O)Nc4ccccc43)c(=O)n2C1c1ccc2c(c1)OCO2 (configuration not stated) | -8.7 | 21.1 | -4.3 | 32.8 | -0.9 | 26.7* | 5.1 | -14.4
CCC1(C)N=C(c2ccc3c(c2)OCO3)CC(c2ccccc2O)N1 (configuration not stated) | -4.9 | -2.0 | 2.3 | 10.8 | -6.2 | 49.7* | 91.3* | 65.0*
COc1ccc(N2CCN(S(=O)(=O)CCNC(=O)Cc3ccc([N+](=O)[O-])cc3)CC2)cc1 | -0.2 | 2.2 | -0.3 | -1.8 | -4.9 | 67.7* | 1.1 | -2.6
CC[C@H]1C=C[C@@H](C(=O)NS(=O)(=O)c2ccc(C)cc2)N(C(C)=O)C1 | 2.6 | 10.4 | 0.7 | 4.9 | 1.0 | x | x | x
O=C(NCc1cccc(C(F)(F)F)c1)O[C@H]1CC[C@@]23CCCN2C(=O)CCC[C@H]3C1 | -3.2 | -2.4 | -2.0 | x | -0.9 | x | x | x
O=C(COc1ccccc1)NCCSCc1ccccc1Cl | -2.1 | -6.6 | 4.1 | -5.2 | -5.0 | -1.5 | x | x
Cc1ccc(OCC(=O)NS(=O)(=O)c2ccccc2)cc1 | 0.9 | -2.1 | -0.8 | 3.3 | 0.3 | -5.3 | x | x
COc1ccc(N2C(=O)CC(Sc3nc(C)c4c(n3)CCCC4)C2=O)cc1 (configuration not stated) | -0.9 | 7.6 | -0.1 | -2.4 | 1.5 | -0.9 | x | x
CCCCCCCC(=O)N[C@H]1CC[C@@]23CCCN2C(=O)CCC[C@H]3[C@H]1C | -2.2 | -1.8 | 0.1 | x | -7.7 | x | x | x
COc1ccccc1NC(=O)OC1CC2CC1[C@H]1CCCCN1[C@H]2Cc1ccccc1 (some centres not stated) | 3.9 | -4.2 | 3.4 | 2.9 | 2.9 | x | x | x
O=C(Nc1ccccc1Br)c1ccc2nccnc2c1 | -5.8 | -4.3 | 5.2 | 1.9 | -4.7 | -1.8 | x | x
O=C1c2ccccc2NC(c2ccc(-c3ccc(F)cc3)o2)N1O (configuration not stated) | -1.5 | 6.8 | 0.8 | 9.2 | -5.8 | 38.1* | 13.7 | 13.0*
Cc1ccc(NC(=O)C2CC3CCC2C3)cc1 (configuration not stated) | -0.7 | 0.2 | 1.0 | x | 0.4 | x | x | x
COc1ccc(OC)c(C2C(C#N)=C(N)Oc3c2c(C)nn3-c2ccc(C)cc2)c1 (configuration not stated) | 1.3 | -1.3 | 3.7 | 8.3 | -3.8 | -37.1 | x | x
COC(=O)C1=C(C)N(Cc2ccccc2C(F)(F)F)C(=NCc2ccccc2C(F)(F)F)NC1c1ccc(Cl)cc1 (configuration not stated) | -1.6 | -3.7 | -1.6 | 3.0 | 0.3 | x | x | x
